# In the supplement of paper PMC12636033:
# ± gives the standard deviation of the averaged measurements. Over roughly 33,000 sequences, “E-score (rank enrichment, -0.5 to 0.5)” has its median near -0.0075; the highest 2% begin near 0.23. What follows is part of a selection rich in the highest values, with near analogues and random picks from the rest.
# Tested on: WT Max(13-93) synthetic (M65Nle)
# Assay: PBM 8-mer E-score (E-score (rank enrichment, -0.5 to 0.5)); higher = stronger preferential binding
# Method: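 Protein binding microarray (universal PBM chip covering all 10-mers in fixed probe flanks) with chemically synthesized human Max(13-93) bHLH-LZ analogs (not full-length Max) bearing noncanonical residues (hArg, Tha, Aib, Nle at 65) and aromatic Cys staples. Read-out per 8-mer (and its reverse complement): E-score (rank-based enrichment, -0.5 to 0.5) and Z-score of median probe intensity.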
row,Sequence,PBM 8-mer E-score
1,CGCAATAG,-0.129 ± 0.02
2,CAATCTCA,8e-05 ± 0.15
3,TTAGCGAA,-0.0471 ± 0.069
4,CACATGAC,0.317 ± 0.0056
5,AAATGACA,0.248 ± 0.04
6,AGGATATC,0.084 ± 0.03
7,ACATATAG,0.0953 ± 0.059
8,ATTAAGTC,0.2923 ± 0.0026
9,GTGTGCTA,0.0416 ± 0.009
10,ATACAAAG,0.0198 ± 0.057
11,CGGGCTCA,-0.237 ± 0.039
12,CGCCCGGA,-0.201 ± 0.068
13,ATTAGACG,0.136 ± 0.028
14,AGGCCCTC,0.00332 ± 0.043
15,CGCCTCGA,-0.0745 ± 0.097
16,GCGTCGAA,0.00213 ± 0.017
17,TAGTAGGA,-0.0355 ± 0.069
18,GCGTGGAA,0.179 ± 0.049
19,AGCGTGCG,0.0436 ± 0.017
20,CACATATA,0.301 ± 0.098
21,ACATACGC,0.0685 ± 0.056
22,AAAAATAG,0.102 ± 0.059

row,Sequence,PBM 8-mer E-score
1,AACGCGTG,0.222 ± 0.068
2,ACTGTGTC,-0.00876 ± 0.03
3,ACGTGCTC,0.298 ± 0.013
4,ATCACTGA,-0.0485 ± 0.06
5,GACATGTA,0.273 ± 0.035
6,ACATCACA,0.237 ± 0.015
7,CCGAATCG,-0.0138 ± 0.033
8,CCCTAAGC,-0.152 ± 0.068
9,AAGAAATA,0.129 ± 0.0058
10,AAAGAAAC,0.0488 ± 0.013
11,GACATGCA,0.144 ± 0.07
12,GAAAATGA,0.0385 ± 0.12
13,AACGAGAA,0.242 ± 0.073
14,GTCGCATA,0.127 ± 0.004
15,ATGATAAT,0.251 ± 0.078
16,CAACTACG,-0.0136 ± 0.15
17,GCTTTTAA,-0.0112 ± 0.043
18,ATAATCAG,0.256 ± 0.14
19,ACACGCGC,0.259 ± 0.026
20,CCGTGACG,-0.0153 ± 0.0018
21,CAACTATA,0.119 ± 0.098
22,AAGCATAC,0.105 ± 0.023

row,Sequence,PBM 8-mer E-score
1,CCGTGCCC,-0.132 ± 0.18
2,AACATACG,0.246 ± 0.04
3,GCTCCTCC,-0.127 ± 0.14
4,ATACATTC,0.285 ± 0.006
5,AACAATGC,0.161 ± 0.14
6,AGATGTGG,0.0747 ± 0.083
7,AATGCCGC,-0.0772 ± 0.0051
8,CAAACCTA,0.0613 ± 0.11
9,AATGAATG,0.2671 ± 0.0011
10,GCATGTAC,0.197 ± 0.093
11,AGACACAG,-0.0614 ± 0.0067
12,CAAAAAAC,0.161 ± 0.012
13,GTGACACA,0.0907 ± 0.1
14,ATATCGGG,0.19 ± 0.03
15,TCGCTGAA,-0.0377 ± 0.086
16,CGTTAGGC,0.0594 ± 0.11
17,ATTGTAGA,0.302 ± 0.0094
18,GAATGGGA,0.0933 ± 0.016
19,AGCCCCCC,-0.14 ± 0.14
20,AGGGCACT,-0.053 ± 0.033
21,ATAGTCTC,0.0149 ± 0.021
22,CCATGTAA,0.0612 ± 0.026

row,Sequence,PBM 8-mer E-score
1,ACATCATG,-0.0233 ± 0.006
2,CTTTCCGC,-0.00053 ± 0.0035
3,TAAGGTAA,0.156 ± 0.086
4,CGTAGCGC,-0.0505 ± 0.038
5,CGTGTATA,0.266 ± 0.0089
6,CACGTGAC,0.4879 ± 0.0015
7,ATATAAAC,0.249 ± 0.1
8,CATACATG,0.245 ± 0.026
9,CAACATAA,0.167 ± 0.0094
10,AGATGGCC,-0.092 ± 0.12
11,CACCTGAA,0.166 ± 0.075
12,CACGAGTA,0.237 ± 0.0057
13,AGAAGTAG,0.0117 ± 0.017
14,CCGCGTAG,-0.0165 ± 0.042
15,CGCGATGA,-0.0499 ± 0.057
16,AGCCGTCA,-0.0749 ± 0.036
17,ATATTACA,0.197 ± 0.017
18,ACGAGGCC,-0.0195 ± 0.14
19,ACGTGGTG,0.392 ± 0.024
20,GAAGCCCA,-0.0819 ± 0.0058
